Bioassay records deposited in PubChem by National Center for Advancing Translational Sciences (NCATS).
Cruzain inh noDet – inhibitors of Trypanosoma cruzi cruzain without detergent. Potency, µM, for the others: max response, negative = inhibition, hits mostly inhibitors. 200,000 tested, 2.3% active. AID 1476. purified cruzain, Z-FR-AMC fluorescence, no detergent. P25779;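 note: plate controls were enzyme without inhibitor for no effect and buffer without enzyme for full effect; nearly all actives have a fitted effect of over 40% in size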
Target sequence (P25779 123-467 limits assumed): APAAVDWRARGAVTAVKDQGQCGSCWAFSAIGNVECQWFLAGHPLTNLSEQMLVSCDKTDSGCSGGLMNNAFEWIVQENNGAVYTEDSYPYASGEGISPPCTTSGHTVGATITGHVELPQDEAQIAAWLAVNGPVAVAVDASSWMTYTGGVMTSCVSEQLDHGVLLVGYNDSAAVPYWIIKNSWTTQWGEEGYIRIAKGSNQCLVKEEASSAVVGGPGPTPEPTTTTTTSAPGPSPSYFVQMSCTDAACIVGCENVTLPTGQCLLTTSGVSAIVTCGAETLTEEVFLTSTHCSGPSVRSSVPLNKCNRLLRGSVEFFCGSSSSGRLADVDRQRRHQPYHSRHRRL
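Detergent-free condition (0.00005% Triton X-100) in acetate buffer pH 5.5 with DTT. 1.5 nM enzyme and compound were pre-mixed 15 min, then 2 uM Z-FR-AMC substrate added; reaction progress from fluorescence change between first and third reads (60 s).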
Cruzain Triton – inhibitors of Trypanosoma cruzi cruzain with detergent. purified cruzain, Z-FR-AMC fluorescence, 0.01% Triton. Potency, µM, inactives show max response, negative = inhibition, most hits filed as inhibitors. 200,000 tested, 0.43% active;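 note: plate controls were neutral wells for no effect and buffer without enzyme for full effect; nearly all actives have a fitted effect of over 40% in size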
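Cysteine protease activity tested under reducing, mildly acidic conditions (100 mM sodium acetate pH 5.5, 5 mM DTT) plus 0.01% Triton X-100. Cruzain 1.5 nM; substrate Z-FR-AMC 2 uM; 15 min compound preincubation at room temperature.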
The depositor's hits bear a star; ? = inconclusive; ! = not active in a repeat. A selection: hits, their analogues and other compounds. The true share with any hit is near 2.6%. Calls come from the whole dose curve; as a rule, active = well fitted curve in the direction sought with a large enough effect; inconclusive = small, poorly fitted or top-dose-only effect, or another doubt; inactive = no such curve, though single readings can be large; an effect the other way counts as inactive or inconclusive. Potency is the fitted concentration of half-maximal effect.

SMILES	Cruzain inh noDet	Cruzain Triton
O=C(COC(=O)c1sc2ccccc2c1Cl)Nc1ncc(Cl)cc1Cl	?	-5%
COc1ccc(C2CC(=O)N(Cc3ccccc3)c3c2c(C)nn3-c2nc(C)cc(C)n2)c(OC)c1 (stereo unspecified)	22%	-1%
CCc1ccc(NC(=O)c2cnn(-c3c(C)cccc3C)c2C2CCNCC2)cc1	2%	-2%
COc1ccc(NC(=O)/C(=C\c2ccc(OS(=O)(=O)c3ccc(C)cc3)cc2)NC(=O)c2ccccc2)cc1	7.9µM*	3%
COc1cccc(Cn2c(=O)n(CC3CCC(C(=O)N4CCOCC4)CC3)c(=O)c3sccc32)c1 (stereo unspecified)	27%	-3%
CCOc1ccc(Nc2nn(-c3ccc(OC(F)(F)F)cc3)nc2C(C)=O)cc1	-3%	-1%
O=C1OC(c2ccc3c(c2)OCO3)N(C(=O)c2ccc(Cl)c(Cl)c2)c2ccccc21 (stereo unspecified)	32µM*	-1%
CCOC(=O)c1ccc(NC(=O)Nc2c[nH]c(=O)[nH]c2=O)cc1	8%	2%
O=S(=O)(c1ccc(-c2nc3ccccc3s2)cc1)N1CCCC1	25µM*	3%
COc1cc2c(cc1NC(=O)COC(=O)c1ccc(C(C)(C)C)cc1)oc1ccccc12	13µM*	-1%
CCOCCCNC(=O)Nc1cc(C(=O)NCc2ccc(C(C)C)cc2)ccc1N1CCCC1	?	-9%
CC(C)(C)C(=O)CSc1nc2ccsc2c(=O)n1Cc1ccccc1Cl	-21%	-1%
Cc1ccc(S(=O)(=O)N(CC(O)Cn2c3ccccc3c3ccccc32)c2cccc(C(=O)NCCO)c2)cc1 (stereo unspecified)	?	-12%
Oc1ccc(N=C/C=C/c2ccc(Br)cc2)cc1-c1nc2ccccc2s1	32µM*	-14%
CCOC(=O)c1ccc(NC(=O)CSc2nc3ncc(Br)c(C)c3[nH]2)cc1	-3%	-1%
CC(=O)OC1CCC2(C)C(=CC=C3C2CCC2(C)C3CCC2C(C)/C=C/C(C)C(C)C)C1(C)C (stereo unspecified)	-8%	-1%
O=C(Nc1ncc(Cc2cccc(Cl)c2Cl)s1)c1ccc([N+](=O)[O-])cc1	-22%	4%
Cc1cccc(C)c1Nc1nnc(SCC(=O)Nc2cc(S(=O)(=O)N3CCCCC3)ccc2Cl)s1	13µM*	-3%
COc1cccc(Cn2c(=O)c(-c3ccc(Cl)cc3)nc3cnc(N4CCNCC4)nc32)c1	-8%	-4%
O=C(Nc1cccc(C(=O)N2CCCCC2)c1)c1nsc2ccccc12	1%	-1%
COc1ccc(OCC(=O)NC(=S)Nc2ccc3c4c(cccc24)CC3)cc1	?	-12%
COc1ccc(Cn2ccc3nc(C)c(C(=O)Nc4cc(OC)c(OC)c(OC)c4)cc3c2=O)cc1	?	1%
Cc1ccc(C(=O)NCC(c2ccco2)S(=O)(=O)c2cccs2)cc1C (stereo unspecified)	-3%	-3%
Cc1ccc(CN(Cc2ccco2)C(=O)c2oc3ccc(C)cc3c2C)cc1	?	-7%
Cc1ccc(/C=C2/CCc3c([nH]c4ccccc34)C2=O)cc1	32µM*	6%
SMILES	Cruzain inh noDet	Cruzain Triton
O=C(Nc1ccc2c(c1)OCO2)c1ccc(N2CCCC2)c([N+](=O)[O-])c1	25µM*	-10%
Cc1nc2c(C(=O)N(C)Cc3ccccc3)c[nH]n2c(=O)c1Cc1ccc(Cl)cc1	-3%	2%
CCOC(=O)c1sc2ccccc2c1S(=O)(=O)N1CCN(c2cccc(C)c2C)CC1	13µM*	-2%
Cc1oc2c(cc(NS(=O)(=O)c3ccc(C(C)C)cc3)c3ccccc32)c1C(=O)O	19%	?
O=C(Nc1nc(-c2ccccc2)cs1)C1CCCCN1S(=O)(=O)c1ccccc1 (stereo unspecified)	?	-11%
O=C(CSc1nc2cc(S(=O)(=O)N3CCOCC3)ccc2o1)NC1CCCc2ccccc21 (stereo unspecified)	25µM*	-3%
Cc1ccc(-c2nnn(CC(=O)N3CCN(c4nc5ccccc5s4)CC3)n2)cc1	10µM*	12%
CC(NC(=O)OCc1ccccc1)C(=O)Oc1cc2oc(=O)cc(-c3ccccc3)c2cc1Cl (stereo unspecified)	?	22µM*
COc1ccc(CN2C(=O)C(NC(=O)c3ccccc3C)(C(F)(F)F)N=C2c2ccccc2)cc1 (stereo unspecified)	?	-5%
O=C(NC1CCN(C(=O)N2c3ccccc3Sc3ccccc32)CC1)c1ccccc1F	20µM*	-6%
COc1ccc(-c2noc(-c3ccc(NCc4ccccc4OC)c([N+](=O)[O-])c3)n2)cc1	-9%	-2%
Cc1ccc(CNC(=O)c2cc3c(s2)-c2ccc(Cl)cc2SC3)cc1	13µM*	-2%
CC1=NN(C(N)=S)C(=O)C1N=Nc1c(C)cc(C)cc1C (stereo unspecified)	13µM*	-27%
Cc1cc(N=Cc2c(O)n(-c3cccc(Cl)c3)c(=O)c3ccccc23)no1	-4%	-4%
O=C(CCc1nc2ccccc2c(=O)[nH]1)OCC(=O)c1ccc(C2CCCCC2)cc1	16µM*	-5%
Cc1cc(OCC(=O)N(Cc2ccc(N(C)C)cc2)Cc2ccco2)cc(C)c1Cl	?	-10%
Cc1cccn2c(=O)c3cc(C(=O)N4CCN(C(=O)c5ccco5)CC4)n(C)c3nc12	-3%	-5%
COc1cc(C(=O)O/N=C2\C=CC(=O)C(C)=C2)cc(OC)c1OC	-17%	?
COc1ccc(C(=O)N/N=C/c2ccc(OC(=O)c3cccs3)cc2)cc1	?	0%
Cc1ccc(OCCSc2nnc(NC(=O)c3ccco3)s2)cc1	25µM*	4%
COc1cc(OC)c(NC(=O)N2CCc3c(sc4c3CCCC4)C2c2ccccc2)cc1Cl (stereo unspecified)	10µM*	0%
Cc1ccc(S(=O)(=O)NCC(c2ccc(N(C)C)cc2)N2CCc3ccccc32)cc1 (stereo unspecified)	-4%	-4%
CC[C@H]1C(c2ccccc2)=NN(c2ccccc2)[C@@H]1CO	?	-8%
COc1ccc(N2C(=O)CC(Nc3ccc(C)cc3)C2=O)cc1 (stereo unspecified)	?	4%
CN(C)S(=O)(=O)c1ccc(NC(=O)c2cc(F)c(F)cc2Cl)cc1	10%	-4%
SMILES	Cruzain inh noDet	Cruzain Triton
Cc1ccc(NS(=O)(=O)c2cccc(C(=O)N/N=C/c3ccc4c(c3)OCCO4)c2)c(C)c1	6.3µM*	-13%
O=S(=O)(Nc1ccc(F)cc1F)c1ccc(-n2cccn2)cc1	-4%	-6%
Cc1cccc(N2CCN(C(=O)c3ccc4nc(-c5ccco5)c(-c5ccco5)nc4c3)CC2C)c1 (stereo unspecified)	2%	-2%
O=C(CCN1CCCC1Cc1ccccc1)c1ccc2c(c1)OCCO2 (stereo unspecified)	20µM*	25µM*
COc1ccc2cc(C(=O)N/N=C/c3sc4ccccc4c3O)ccc2c1	?	28µM*
COc1ccccc1-c1nn(CCC(=O)Nc2ccccc2)c2nc(C)cc(C)c12	?	-9%
CCCn1c(CCNC(=O)c2cccs2)nc2ccccc21	15%	16µM*
NC(=O)c1c(NC(=O)CSc2nc3c(c(C(F)(F)F)n2)CCc2ccccc2-3)sc2c1CCCC2	?	0%
Clc1ccc2oc(-c3cccnc3NCc3ccccc3)nc2c1	-6%	-14%
CCOc1ccc(C(=O)c2oc3ccccc3c2NC(=O)c2cc(-c3ccc(C)cc3)on2)cc1	-2%	-1%
CC(C)Cn1c(-c2ccco2)csc1=Nc1cccnc1	13µM*	16µM*
Cc1cc(NC(=O)CCSc2nc(-c3ccco3)cc(C(F)(F)F)n2)no1	8%	4%
Cc1nnc(SCc2nc3ccccc3s2)n1-c1ccccc1	20µM*	-2%
O=C(COc1ccccc1)N(Cc1ccccc1)c1nc(-c2ccccc2)cs1	?	6%
CCN1CCN(c2oc(/C=C/c3cc(OC)c(OC)c(OC)c3)nc2C#N)CC1	-4%	-1%
Cc1nn(-c2ccc(S(=O)(=O)O)cc2)c(O)c1N=Nc1ccc(-c2ccc(N=Nc3ccc4c(S(=O)(=O)O)cc(S(=O)(=O)O)c(N)c4c3O)c(O)c2)cc1O.[Cu].[Cu]	1%	-6%
O=c1c2[nH]c3ccc(Cl)cc3c2ncn1CCN1CCCCC1	-12%	-5%
O=C(NCc1cc(F)cc2c1OCCO2)[C@H]1C[C@@H]1[C@H](NP(=O)(c1ccccc1)c1ccccc1)c1ccccc1	0%	-3%
